Screening data as filed in PubChem.
This is a sample that favours compounds with a hit; in the whole collection about 11% have one here.
USP17 inh: inhibitors of human USP17 deubiquitinase | Ubiquitin carboxyl-terminal hydrolase 17-like protein 5 (Homo sapiens), A8MUK1 | purified USP17, Ub-rhodamine cleavage fluorescence, 3 h | inhibition, % at 50 µM | 47,000 tested, 6.5% active
Target sequence (A8MUK1 whole entry, looked up): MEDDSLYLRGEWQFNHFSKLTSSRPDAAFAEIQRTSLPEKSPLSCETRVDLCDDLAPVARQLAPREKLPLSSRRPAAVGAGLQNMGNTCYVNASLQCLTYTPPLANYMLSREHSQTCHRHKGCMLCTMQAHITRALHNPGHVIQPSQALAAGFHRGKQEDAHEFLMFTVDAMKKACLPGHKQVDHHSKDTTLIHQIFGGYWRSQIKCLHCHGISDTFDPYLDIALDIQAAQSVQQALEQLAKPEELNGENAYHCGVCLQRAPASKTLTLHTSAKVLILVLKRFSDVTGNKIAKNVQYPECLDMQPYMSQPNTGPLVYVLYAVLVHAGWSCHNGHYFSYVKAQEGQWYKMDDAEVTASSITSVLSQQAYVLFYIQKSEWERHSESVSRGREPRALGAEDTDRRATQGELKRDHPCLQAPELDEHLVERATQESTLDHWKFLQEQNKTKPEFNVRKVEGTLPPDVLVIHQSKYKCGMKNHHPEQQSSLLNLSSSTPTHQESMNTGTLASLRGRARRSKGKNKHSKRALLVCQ
USP28 block: inhibitors of human USP28 deubiquitinase | Ubiquitin carboxyl-terminal hydrolase 28 (Homo sapiens), Q96RU2 | purified USP28, Ub-rhodamine cleavage fluorescence, 30 min | inhibition, % at 25 µM | 47,000 tested, 3% active | AID 1645857, 2021
USP30 block: inhibitors of human USP30 deubiquitinase. Ubiquitin carboxyl-terminal hydrolase 30 (Homo sapiens), Q70CQ3. purified USP30, Ub-rhodamine cleavage fluorescence. inhibition, % at 25 µM. 47,000 tested, 5.3% active. AID 1645860, 2021
Numbers without * were called inactive; i = inactive; nt = no result shown. Cut-off read from the data, not from the text of the source: active = inhibition above about 30%; inactive = the rest.

SMILES | USP17 inh | USP28 block | USP30 block
COC(=O)c1ccccc1NC(=O)C(C)n1nc(-c2ccccc2)c2cc(Cl)ccc21 (centres undefined) | -3 | -14 | -25
COc1ccc2c(c1)CCc1c-2n[nH]c1C(=O)Nc1ccc(F)cc1C | 15 | 6 | 30*
O=C(Nc1sc2c(c1C(=O)NCc1cccnc1)CCCC2)c1csnn1 | 49* | 38* | 11
CC(=O)CSc1nc2sc3c(c2c(=O)n1-c1ccccc1)CCCC3 | 16 | 7 | 30*
CCC(C)C1OC(=O)C(CCC(=O)O)N(C)C(=O)C(C(C)C)NC(=O)C2CCCCN2C(=O)[C@H]([C@H](C)CC)NC(=O)C(CCC(=O)O)N(C)C(=O)C(C(C)C)N(C)C(=O)CNC(=O)C2CCCN2C(=O)C(Cc2ccccc2)NC1=O (some centres undefined) | -1 | -14 | -14
Cc1ccc(-c2nc(Cn3cnc4cc(F)ccc4c3=O)cs2)cc1 | -25 | -38 | -133
COc1ccc2[nH]c(=O)c(CN(C)C(=O)c3ccc([N+](=O)[O-])cc3)cc2c1 | 46* | 3 | -3
COc1cc(-c2nc3cnccn3c2NCc2ccc3c(c2)OCO3)ccc1O | -164 | -233 | i
O=C(COC(=O)c1ccccc1OCc1ccccc1)Nc1ccc(Cl)cc1 | 21 | 36* | 34*
Cc1ccc(S(=O)(=O)c2nnn3c2nc(Nc2cccc(C)c2C)c2ccccc23)cc1 | 22 | 4 | 30
COc1ccc(CCc2nnc(-c3cnc4onc(C5CC5)c4c3)o2)cc1 | 14 | 3 | 4
CSc1ccccc1C(=O)Nc1ccc(S(=O)(=O)N2CCCC2)cc1 | -4 | 0 | 9
CC(=O)NS(=O)(=O)c1ccc(NC(=O)/C=C/c2cn(-c3ccccc3)nc2-c2ccccc2)cc1 | 25 | 25 | -28
CC(=O)N1CCOc2cc(S(=O)(=O)N3CCCC3c3c(C)noc3C)ccc21 (centres undefined) | -8 | -6 | -13
CC(C)Cc1nc2sc3c(SCC(=O)Nc4ccc(Cl)cc4)ncnc3c2c2c1CCC2 | 13 | 3 | 9
CC1CCc2cc(F)ccc2N1S(=O)(=O)c1cc(Br)cnc1N (centres undefined) | 17 | 34* | 18
CSc1ccc(CNC(=O)Cc2c(C)n[nH]c2C)cc1 | 15 | 8 | 34*
O=C(Oc1ccc(-c2ccccc2)c(F)c1)c1cccc(C(F)(F)F)c1 | 19 | 11 | 15
CC1Oc2ccc(NC(=O)c3cccc(NC(=O)c4cccs4)c3)cc2NC1=O (centres undefined) | 38* | 1 | -4
CCN(CC)c1cc(C)c2cc(NC(=O)c3ccncc3)ccc2n1 | -17 | 71* | -20
O=C(CSc1ccc2nnc(-c3ccccn3)n2n1)NCc1ccccc1 | 10 | 6 | 28
Cc1ccc2c(Nc3ccc(C(N)=O)cc3)c(C(=O)N3CCOCC3)cnc2n1 | -11 | -10 | -29
CC(C)c1cc(C2CCCN2C(=O)Cc2c(F)cccc2Cl)no1 (centres undefined) | -7 | -2 | 1
Cc1cc(=O)n2nc(-c3cccs3)nc2n1CC(=O)Nc1cccc(C(F)(F)F)c1 | 5 | 5 | -11
CCOc1ccc2[nH]c(=O)c(-c3nc4cc(C)ccn4c3NC(C)(C)C)cc2c1 | -11 | -143 | -103
SMILES | USP17 inh | USP28 block | USP30 block
NS(=O)(=O)c1cccc(NC(=O)c2ccn(-c3ccccc3)n2)c1 | 19 | 14 | 29
CC(=O)Nc1c(-c2ccc(C)cc2)c(C)nn1-c1ccc(C(=O)Nc2cccc(C#N)c2)cc1 | 49* | -6 | -10
O=C(Cc1cccnc1)N[C@H]1C[C@H]2CN(Cc3ccccc3)Cc3ccccc3CN2C1 | -23 | -37 | -230
Cc1cccc(C(=O)Nc2ccc(Sc3ccccc3Cl)cc2)c1 | 13 | 11 | 21
CCOc1ccccc1OCC(=O)N1CCc2cc(S(=O)(=O)N3CCCCC3)ccc21 | -28 | -5 | -58
O=C(CN1CCc2ccccc21)N1CCN(S(=O)(=O)c2ccc3ccccc3c2)CC1 | 7 | 19 | 8
N#Cc1ccc(NC(=O)c2ccc(S(=O)(=O)N3CCCCC3)cc2)cc1 | 17 | 26 | 54*
COc1cccc(CN2CCC3(CC2)OCCc2cnc(C)nc23)c1 | 13 | -1 | 6
CCCc1noc(-c2cc(-c3ccc(Cl)cc3)nc3ccccc23)n1 | 1 | -2 | 0
Cc1cc(N2CCN(c3ccc([N+](=O)[O-])cc3)CC2)nc2cc3c(cc12)CCC3 | 30* | 11 | 21
Cc1cc2nc(N3CCCC(C(F)(F)F)C3)c3ccccc3n2n1 (centres undefined) | nt | -5 | 0
O=C(Nc1ncc2c(n1)-c1ccccc1CC2)C1CC1 | 56* | -15 | 8
CC(OC(=O)c1cc(=O)[nH]c2ccccc12)C(=O)Nc1ccc(F)cc1Cl (centres undefined) | 45* | 19 | 12
O=C(c1cnn2cccnc12)N1CCn2c(nnc2C2CC2)C1 | 18 | 16 | 27
O=C(CCCn1c(=O)c2cccn2c2cccnc21)NCc1ccc(Cl)cc1 | 1 | -38 | -227
COc1cc(N2CC[C@H]3[C@H]2CCN3C(=O)c2cnn(C)c2)ncn1 | -50 | -19 | -22
CCCCc1nc2sc3c(SCC(=O)Nc4ccc(Br)cc4)ncnc3c2c2c1CCC2 | -3 | -5 | 0
Cc1cc(=O)oc2cc(OCC(=O)NC(C)CCc3ccccc3)ccc12 (centres undefined) | -6 | -1 | 0
COCCN1CCS(=O)(=O)c2c(Cl)c(F)nc(Oc3ccccc3F)c21 | 49* | 5 | -4
Cc1ccc(S(=O)(=O)NCc2cnc(C3CCCCO3)nc2)cc1 (centres undefined) | 3 | 7 | 17
COc1ccccc1NS(=O)(=O)c1ccc2oc(SCC(=O)N3CCc4ccccc4C3)nc2c1 | 22 | 7 | 25
Cc1noc(-c2cccn2Cc2cc(F)cc(F)c2)n1 | 9 | 19 | -16
CCOc1ccccc1NC(=O)C(=O)c1cn(CC(=O)N2CCCCC2)c2ccccc12 | 7 | 0 | 40*
CCOC(=O)N1CCc2c(sc3c2c(=O)n(-c2ccc(CC)cc2)c(=O)n3CC(=O)N2CCCCC2C)C1 (centres undefined) | 16 | 20 | 26
CCC(C)NC(=O)c1nc(-c2ccc3c(c2)OCC(=O)N3C)no1 (centres undefined) | 5 | 3 | 10
SMILES | USP17 inh | USP28 block | USP30 block
Cc1cc(NCC(=O)Nc2cccc(Cl)c2)n2nc(-c3cccnc3)nc2n1 | -43 | -18 | -38
Nc1c(-c2ccccc2)c(COc2ccccc2)nn1-c1nc2ccccc2s1 | 13 | -9 | 7
O=c1c2cc(Br)ccc2ncn1Cc1csc(-c2ccc(Cl)cc2)n1 | -30 | -29 | -121
O=C(Cc1cccc2ccccc12)N1CCC(Cc2ccccc2)CC1 | 20 | 4 | 44*
Cc1cccc(NC(=O)C(C)NS(=O)(=O)c2cc(-c3noc(C4CC4)n3)ccc2C)c1 (centres undefined) | -8 | -4 | -20
COc1cccc(CNC(=O)C2=Cc3cccc(OC)c3OC2)c1 | -103 | 60* | 0
Cc1ccc(CNC(=O)CCCn2c(=O)c3ccccc3n(Cc3cccc(F)c3)c2=O)cc1 | 39* | 0 | -1
CCC(=O)Nc1ccc(-n2cnc(C(=O)N3CCN(c4ccccc4)CC3)c2)nc1 | -7 | 1 | -8
Cn1c(-c2nnc(SCC(=O)Nc3ccc4c(c3)OCO4)o2)cc2ccccc21 | 13 | 1 | 2
CN1C(=O)c2cccnc2Sc2cc(NC(=O)c3ccccc3)ccc21 | 4 | nt | nt
Brc1ccccc1Cc1nc(-c2ccn3cnnc3c2)no1 | -5 | 2 | -158
COc1ccc(CCn2c(-c3ccc(F)cc3)nc3c(c(=O)c4ccccc4n3C)c2=O)cc1OC | 20 | 0 | 30
CCNc1oc(-c2ccc(S(=O)(=O)N3CCCCC3)cc2)nc1C#N | 63* | 7 | 3
